# Bioassay records deposited in PubChem BioAssay by several laboratories.
# Rows were chosen to be rich in hits. Some 1.4% of all compounds tested hit in one or more screens of this group.
# APOBEC3A inh: APOBEC3A ssDNA deaminase inhibitors, primary screen, selectivity assay for APOBEC3G inhibitor project, biochemical, FAM/TAMRA oligo cleavage fluorescence; recombinant A3A, FAM/TAMRA ssDNA deamination fluorescence; inhibition, % at 20 µM; 330,000 tested, 0.41% active; DNA dC->dU-editing enzyme APOBEC-3A (Homo sapiens), P31941; AID 493011, 2011;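 active = at least 40% inhibition at 20 µM here, with at most 30% in a related deaminase screen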;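 also: plate controls were A3A with DMSO for no effect and wells lacking A3A enzyme for full effect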
# A3G deaminase: APOBEC3G DNA deaminase inhibitors, primary screen, biochemical, fluorescence, single-stranded DNA substrate, uHTS; inhibition, % at 20 µM; DNA dC->dU-editing enzyme APOBEC-3G (Homo sapiens), Q9HC16; recombinant A3G, ssDNA deamination FAM/TAMRA fluorescence; 330,000 tested, 0.28% active; AID 493012, 2011;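 active = inhibition of at least 40% at 20 µM, with no more than 30% in the related APOBEC3A deaminase screen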;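 also: plate controls were DMSO wells with A3G for no effect and wells lacking A3G enzyme for full effect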
# Target sequence (Q9HC16 whole entry, looked up): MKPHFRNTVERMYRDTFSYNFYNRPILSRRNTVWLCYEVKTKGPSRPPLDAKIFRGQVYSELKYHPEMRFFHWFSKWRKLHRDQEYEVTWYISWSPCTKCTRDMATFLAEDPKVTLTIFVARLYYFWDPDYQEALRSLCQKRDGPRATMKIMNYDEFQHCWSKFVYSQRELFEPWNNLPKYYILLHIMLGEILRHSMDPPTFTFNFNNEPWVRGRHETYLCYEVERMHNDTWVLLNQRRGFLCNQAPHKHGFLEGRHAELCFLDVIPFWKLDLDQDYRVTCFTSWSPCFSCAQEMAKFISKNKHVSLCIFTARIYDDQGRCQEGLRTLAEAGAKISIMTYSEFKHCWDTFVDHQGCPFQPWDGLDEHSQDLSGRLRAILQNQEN
# GRK2 aptamer HTS: compounds blocking aptamer binding on GRK2 – biochemical, human GRK2, bead flow cytometry, HTS, primary screen | Beta-adrenergic receptor kinase 1 (Homo sapiens), P25098 | FAM-aptamer displacement from GRK2 | inhibition of aptamer binding, % at 10 µM | 330,000 tested, 0.59% active;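 active = inhibition of aptamer binding above 40%, roughly 3 SD of noise, on plates passing a quality check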;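 also: median bead fluorescence of bound FAM aptamer so fluorescent compounds give negative values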
# VLA-4 inh: inhibition in human VLA-4 binding assay, primary screen, VLA-4 allosteric modulator project, MLPCN library, flow cytometry, VLA-4 expressing cells; Integrin alpha-4 (Homo sapiens), P13612; ligand binding flow cytometry; inhibition, % (about 7 µM as worked out from the volumes in the protocol); 330,000 tested, 0.2% active; in the data active = inhibition above about 50%
# A3A conf: APOBEC3A deaminase inhibitors, retest, confirmation, selectivity assay for APOBEC3G inhibitor project, biochemical, single concentration, fluorescence readout; 1,400 tested, 63% active; inhibition, % at 20 µM; recombinant A3A, ssDNA deaminase UDG fluorescence assay; shares compounds with APOBEC3A inh; AID 493151, 2011;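 active = inhibition reaching a set limit, 80% of the first screen's cutoff, at 20 µM in any replicate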;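 also: plate controls were DMSO wells with A3A for no effect and wells lacking A3A enzyme for full effect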
# UDG A3A counter: E. coli UDG inhibitors, confirmation, counter-screen for APOBEC3A inhibitor project, biochemical, single concentration, fluorescence, FAM/TAMRA oligo | UDG counterscreen, FAM/TAMRA uracil oligo fluorescence | shares compounds with APOBEC3A inh | inhibition, % at 20 µM | 1,000 tested, under 10 active; call rule not given here
# Numbers without * were called inactive; x = no result shown.
SMILES,APOBEC3A inh,A3G deaminase,GRK2 aptamer HTS,VLA-4 inh,A3A conf,UDG A3A counter
COc1ccc2[nH]c(=S)[nH]c2c1,-2,21,2,9,x,x
COc1cc2ccc3c(CCN(C)C)cc(OC)c(OC)c3c2cc1OC,55*,19,0,7,23,x
N#C/C(=C\c1ccc(-c2ccc([N+](=O)[O-])cc2)o1)C(=O)Nc1nc(-c2cccs2)cs1,8,8,4,6,x,x
CCCCC[n+]1cccc2c3ccccc3ccc21,55*,23,1,-3,72*,-2
COc1cc(OC)cc(C(=O)Nc2cccc3c2CCCC3)c1,-7,-2,3,5,x,x
COc1cccc(OCc2nn[nH]n2)c1,1,0,0,5,x,x
COc1ccc2nc(NC(=O)Cn3cnc4ccccc4c3=O)sc2c1,43*,12,0,1,3,x
Cc1ccc(C(=O)N2CCN(c3ccccn3)CC2)cc1[N+](=O)[O-],1,-5,1,-4,x,x
COC(=O)c1cccc(S(=O)(=O)N2CCC(NC(=O)NC34CC5CC(CC(C5)C3)C4)CC2)c1,-2,-4,1,4,x,x
CSC1=NCCN1CCOc1ccccc1,65*,16,0,6,55*,-2
CC(C)(C)NC(=O)Cn1nnc(-c2ccccc2NC(=O)c2ccco2)n1,0,-5,0,0,x,x
COC(=O)[C@H](Cc1ccccc1)NC(=O)N1CCN(Cc2ccccc2)CC1,1,1,0,6,x,x
CCOc1cc(/C=C2\N=C(SCC)SC2=O)cc([N+](=O)[O-])c1OC(C)=O,5,4,2,20,x,x
Fc1ccc(NC(=S)Nc2cccnc2)cc1,1,7,3,10,x,x
CCc1noc(C)c1C(=O)N(CCOC)c1c(N)n(CC(C)C)c(=O)[nH]c1=O,43*,6,0,11,2,x
CC[n+]1c(/C=C/N(C)c2ccccc2)n(-c2ccccc2)c2ccc(-c3nc4ccccc4s3)cc21,61*,5,0,-13,48*,x
O=C(C1=C[C@H](c2coc3ccccc3c2=O)C[C@H](OCCCCO)O1)N1CCN(Cc2ccccc2)CC1,76*,-10,3,-2,5,6
CCOc1ccc(C(C)NC(=O)C2CCCC2)cc1 (stereo not drawn),2,2,0,-2,x,x
Cc1onc(-c2ccccc2Cl)c1C(=O)N(C)C1CCCCC1,-3,-4,1,20,x,x
C[n+]1ccccc1/C=C/c1ccc(F)c(F)c1,53*,17,0,10,55*,x
CCN1C(=NCCCCO)N[C@@H](c2cccc(C(F)(F)F)c2)C(C(=O)OC)=C1C,50*,6,3,35,61*,-2
O=C(CSc1nccc(=O)[nH]1)NCc1ccco1,49*,18,37,13,35*,0
COc1ccc(S(=O)(=O)NC(C)C(=O)NCc2ccncc2)cc1C (stereo not drawn),-5,-4,0,11,x,x
CCCC[n+]1c2ccccc2cc2ccccc21,55*,21,1,18,48*,-2
COC(=O)c1ccccc1NC(=O)c1noc2c1CCC2,59*,23,19,2,47*,x
O=C(CSc1nc2ccccc2c(=O)[nH]1)c1cccs1,44*,0,0,0,0,x
CC1(C)CC(N2CCCC2)=CC(=[N+]2CCCC2)C1,66*,22,0,-4,72*,2
COc1ccc(-c2csc(NC(=O)c3nc(-c4ccccc4)oc3C)n2)cc1,-3,-3,0,-2,x,x
COCCSc1ccccc1C(=O)N1CCCC(C)C1 (stereo not drawn),1,-8,1,-9,x,x
